Tests used:
Conditions in all cases: treatment time: 24 h
A549-ACTB-RAB5A [1] = assay: lowest phenotypically active concentration; higher = less potent
Method in brief: (§1)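 The reporter lines, fifteen in total and built by gene editing in A549, HepG2 and WPMY1 cells, used BFP for segmentation alongside GFP and RFP/FusionRed markers. Each was treated at 0.3, 1, 3 or 9 µM for 24 h in four wells and then imaged live, with live-cell features normalised to solvent control wells. Deviation meant ≥3 of 4 wells beyond the 95th percentile of control Euclidean distances; reproducibility meant a median replicate Pearson correlation above the 95th percentile of non-replicates. Only conditions meeting both were scored as phenotypically active.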

A549-GM130-SQSTM1 [2] = assay: as above
Method in brief: as §1

A549-TUBA1B-RELA [3] = assay: as above
Method in brief: as §1

HepG2-ACTB-RAB5A [4] = assay: as above
Method in brief: as §1

HepG2-TP53BP1-CLTA [5] = assay: as above
Method in brief: as §1

A549-ACTB-RAB5A [6] = assay: phenotypically active (imaging signature differs from DMSO and reproducible) at any of 0.3-9 uM (binary (1 = active, 0 = inactive)); higher = active
Method in brief: as §1

A549-CANX-COX4 = assay: as above
Method in brief: as §1

A549-GM130-SQSTM1 [7] = assay: as above
Method in brief: as §1

A549-TP53BP1-CLTA = assay: as above
Method in brief: as §1

A549-TUBA1B-RELA [8] = assay: as above
Method in brief: as §1

HepG2-ACTB-RAB5A [9] = assay: as above
Method in brief: as §1

HepG2-CANX-COX4 = assay: as above
Method in brief: as §1

HepG2-GM130-SQSTM1 = assay: as above
Method in brief: as §1

HepG2-TP53BP1-CLTA [10] = assay: as above
Method in brief: as §1

HepG2-TUBA1B-RELA = assay: as above
Method in brief: as §1

WPMY1-ACTB-RAB5A = assay: as above
Method in brief: as §1

WPMY1-CANX-COX4 = assay: as above
Method in brief: as §1

WPMY1-GM130-SQSTM1 = assay: as above
Method in brief: as §1

WPMY1-TP53BP1-CLTA = assay: as above
Method in brief: as §1

WPMY1-TUBA1B-RELA = assay: as above
Method in brief: as §1

| Compound | lowest phenotypically active concentration (A549-ACTB-RAB5A [1]) | lowest phenotypically active concentration (A549-GM130-SQSTM1 [2]) | lowest phenotypically active concentration (A549-TUBA1B-RELA [3]) | lowest phenotypically active concentration (HepG2-ACTB-RAB5A [4]) | lowest phenotypically active concentration (HepG2-TP53BP1-CLTA [5]) | phenotypically active (A549-ACTB-RAB5A [6]) | phenotypically active (A549-CANX-COX4) | phenotypically active (A549-GM130-SQSTM1 [7]) | phenotypically active (A549-TP53BP1-CLTA) | phenotypically active (A549-TUBA1B-RELA [8]) | phenotypically active (HepG2-ACTB-RAB5A [9]) | phenotypically active (HepG2-CANX-COX4) | phenotypically active (HepG2-GM130-SQSTM1) | phenotypically active (HepG2-TP53BP1-CLTA [10]) | phenotypically active (HepG2-TUBA1B-RELA) | phenotypically active (WPMY1-ACTB-RAB5A) | phenotypically active (WPMY1-CANX-COX4) | phenotypically active (WPMY1-GM130-SQSTM1) | phenotypically active (WPMY1-TP53BP1-CLTA) | phenotypically active (WPMY1-TUBA1B-RELA) |
| --- | --- | --- | --- | --- | --- | --- | --- | --- | --- | --- | --- | --- | --- | --- | --- | --- | --- | --- | --- | --- |
| CCCCCCCCCCNCCSSCc1ccc(Cl)cc1 | 9 µM | 3 µM | 3 µM | 3 µM | 9 µM | 1 (active) | 1 (active) | 1 (active) | 1 (active) | 1 (active) | 1 (active) | 1 (active) | 1 (active) | 1 (active) | 1 (active) | 0 (inactive) | 1 (active) | 1 (active) | 1 (active) | 0 (inactive) |
| CC(=O)c1c(C)c2cnc(Nc3ccc(N4CCNCC4)cn3)nc2n(C2CCCC2)c1=O | ≤ 0.3 µM | ≤ 0.3 µM | ≤ 0.3 µM | ≤ 0.3 µM | ≤ 0.3 µM | 1 (active) | 1 (active) | 1 (active) | 1 (active) | 1 (active) | 1 (active) | 1 (active) | 1 (active) | 1 (active) | 1 (active) | 1 (active) | 1 (active) | 1 (active) | 1 (active) | 1 (active) |
| N=C(N)c1ccc(OCCCCCOc2ccc(C(=N)N)cc2)cc1 [pentamidine] | 1 µM | 1 µM | 1 µM | 9 µM | 9 µM | 1 (active) | 1 (active) | 1 (active) | 1 (active) | 1 (active) | 1 (active) | 1 (active) | 0 (inactive) | 1 (active) | 1 (active) | 0 (inactive) | 0 (inactive) | 1 (active) | 0 (inactive) | 0 (inactive) |
| CN(C)C(=O)C(CCN1CCC(O)(c2ccc(Cl)cc2)CC1)(c1ccccc1)c1ccccc1 [loperamide] | 3 µM | 9 µM | 3 µM | 3 µM | 9 µM | 1 (active) | 1 (active) | 1 (active) | 1 (active) | 1 (active) | 1 (active) | 0 (inactive) | 1 (active) | 1 (active) | 1 (active) | 1 (active) | 1 (active) | 1 (active) | 1 (active) | 1 (active) |
| O=C(NOC[C@H](O)CO)c1ccc(F)c(F)c1Nc1ccc(I)cc1F | ≤ 0.3 µM | ≤ 0.3 µM | 1 µM | ≤ 0.3 µM | ≤ 0.3 µM | 1 (active) | 1 (active) | 1 (active) | 1 (active) | 1 (active) | 1 (active) | 1 (active) | 1 (active) | 1 (active) | 1 (active) | 1 (active) | 0 (inactive) | 1 (active) | 1 (active) | 0 (inactive) |
| CC[C@H](CO)Nc1nc(NCc2ccccc2)c2ncn(C(C)C)c2n1 [Roscovitine] | ≤ 0.3 µM | ≤ 0.3 µM | ≤ 0.3 µM | 9 µM | 3 µM | 1 (active) | 1 (active) | 1 (active) | 1 (active) | 1 (active) | 1 (active) | 1 (active) | 1 (active) | 1 (active) | 1 (active) | 1 (active) | 1 (active) | 0 (inactive) | 1 (active) | 1 (active) |
| Cn1cnc2c(F)c(Nc3ccc(Br)cc3Cl)c(C(=O)NOCCO)cc21 [selumetinib] | ≤ 0.3 µM | ≤ 0.3 µM | ≤ 0.3 µM | ≤ 0.3 µM | ≤ 0.3 µM | 1 (active) | 1 (active) | 1 (active) | 1 (active) | 1 (active) | 1 (active) | 1 (active) | 1 (active) | 1 (active) | 1 (active) | 1 (active) | 0 (inactive) | 1 (active) | 1 (active) | 0 (inactive) |
| CNc1nc(-c2ccc3c(N)n[nH]c3c2)cc(N2C[C@@H](C(=O)NC3CCCCC3)CC[C@H]2C)n1 | 1 µM | 1 µM | 3 µM |  | 3 µM | 1 (active) | 1 (active) | 1 (active) | 1 (active) | 1 (active) | 0 (inactive) | 1 (active) | 1 (active) | 1 (active) | 1 (active) | 1 (active) | 1 (active) | 1 (active) | 1 (active) | 1 (active) |
| O=C1N=C(NCc2cccs2)S/C1=C\c1ccc2ncccc2c1 | 3 µM | 1 µM | 3 µM |  | 3 µM | 1 (active) | 1 (active) | 1 (active) | 1 (active) | 1 (active) | 0 (inactive) | 1 (active) | 1 (active) | 1 (active) | 1 (active) | 1 (active) | 1 (active) | 1 (active) | 1 (active) | 1 (active) |
| CN(C)CC(=O)N1CCC[C@@H](n2nc(-c3ccc(Oc4ccccc4)cc3)c3c(N)ncnc32)C1 | 1 µM | 1 µM | 1 µM | 1 µM | 1 µM | 1 (active) | 1 (active) | 1 (active) | 1 (active) | 1 (active) | 1 (active) | 1 (active) | 1 (active) | 1 (active) | 1 (active) | 1 (active) | 1 (active) | 1 (active) | 1 (active) | 1 (active) |
| CC1(C)CC(=O)C2=C(C1)NC(=S)NC2c1cccc(O)c1 (stereo unspecified) [Dimethylenastron] | 1 µM | 1 µM | 1 µM | 1 µM | 1 µM | 1 (active) | 1 (active) | 1 (active) | 1 (active) | 1 (active) | 1 (active) | 1 (active) | 1 (active) | 1 (active) | 1 (active) | 1 (active) | 1 (active) | 1 (active) | 1 (active) | 1 (active) |
| O=C(O)[C@]1(Cc2cccc(Nc3nccs3)n2)CC[C@@H](Oc2cccc(Cl)c2F)CC1 | ≤ 0.3 µM | ≤ 0.3 µM | 1 µM | ≤ 0.3 µM | ≤ 0.3 µM | 1 (active) | 1 (active) | 1 (active) | 1 (active) | 1 (active) | 1 (active) | 1 (active) | 1 (active) | 1 (active) | 1 (active) | 1 (active) | 1 (active) | 0 (inactive) | 1 (active) | 1 (active) |
| CCN(CC)CCNc1ccc(CO)c2sc3ccccc3c(=O)c12 [hycanthone] | 9 µM | 9 µM | 9 µM | 9 µM | 9 µM | 1 (active) | 1 (active) | 1 (active) | 1 (active) | 1 (active) | 1 (active) | 0 (inactive) | 1 (active) | 1 (active) | 1 (active) | 1 (active) | 1 (active) | 1 (active) | 1 (active) | 1 (active) |
| CN(C)CCCN1c2ccccc2Sc2ccc(Cl)cc21 [chlorpromazine] | 3 µM | 3 µM | 3 µM |  | 9 µM | 1 (active) | 1 (active) | 1 (active) | 1 (active) | 1 (active) | 0 (inactive) | 1 (active) | 1 (active) | 1 (active) | 1 (active) | 1 (active) | 1 (active) | 0 (inactive) | 1 (active) | 1 (active) |
| Cc1ccc(Nc2nccc(N(C)c3ccc4c(C)n(C)nc4c3)n2)cc1S(N)(=O)=O [pazopanib] | 1 µM | 3 µM | 3 µM |  | 9 µM | 1 (active) | 1 (active) | 1 (active) | 1 (active) | 1 (active) | 0 (inactive) | 1 (active) | 1 (active) | 1 (active) | 0 (inactive) | 1 (active) | 1 (active) | 0 (inactive) | 0 (inactive) | 1 (active) |
| O=C(Nc1cccnc1)N1CCC(Cc2cccc(Oc3ccc(C(F)(F)F)cn3)c2)CC1 | 9 µM | 3 µM | 9 µM | 9 µM | 9 µM | 1 (active) | 1 (active) | 1 (active) | 1 (active) | 1 (active) | 1 (active) | 0 (inactive) | 0 (inactive) | 1 (active) | 1 (active) | 0 (inactive) | 0 (inactive) | 1 (active) | 0 (inactive) | 0 (inactive) |
| O=C1c2c(O)ccc(O)c2C(=O)c2c(NCCNCCO)ccc(NCCNCCO)c21 [mitoxantrone] | ≤ 0.3 µM | ≤ 0.3 µM | ≤ 0.3 µM | ≤ 0.3 µM | ≤ 0.3 µM | 1 (active) | 1 (active) | 1 (active) | 1 (active) | 1 (active) | 1 (active) | 1 (active) | 1 (active) | 1 (active) | 1 (active) | 1 (active) | 1 (active) | 1 (active) | 1 (active) | 1 (active) |
| S=C(S)N1CCCC1 [Pyrrolidinedithiocarbamate ammonium] | 3 µM | 3 µM | 3 µM | 9 µM | 3 µM | 1 (active) | 1 (active) | 1 (active) | 1 (active) | 1 (active) | 1 (active) | 1 (active) | 1 (active) | 1 (active) | 1 (active) | 0 (inactive) | 0 (inactive) | 1 (active) | 0 (inactive) | 0 (inactive) |
| CCCCNNC(=O)c1ccc(Br)cc1 | 1 µM | 3 µM | 3 µM | 1 µM | 1 µM | 1 (active) | 1 (active) | 1 (active) | 1 (active) | 1 (active) | 1 (active) | 1 (active) | 1 (active) | 1 (active) | 1 (active) | 0 (inactive) | 1 (active) | 1 (active) | 1 (active) | 1 (active) |
| CC(C)(C)c1nc(-c2cccc(NS(=O)(=O)c3c(F)cccc3F)c2F)c(-c2ccnc(N)n2)s1 [dabrafenib] | ≤ 0.3 µM | ≤ 0.3 µM | ≤ 0.3 µM | 3 µM | ≤ 0.3 µM | 1 (active) | 1 (active) | 1 (active) | 1 (active) | 1 (active) | 1 (active) | 1 (active) | 1 (active) | 1 (active) | 1 (active) | 1 (active) | 1 (active) | 0 (inactive) | 0 (inactive) | 1 (active) |
| C=CC(=O)Nc1cccc(Nc2nc(Nc3ccc(Oc4ccnc(C(=O)NC)c4)cc3)ncc2F)c1 | 9 µM | 9 µM | 9 µM | 9 µM | 9 µM | 1 (active) | 1 (active) | 1 (active) | 1 (active) | 1 (active) | 1 (active) | 0 (inactive) | 1 (active) | 1 (active) | 1 (active) | 1 (active) | 1 (active) | 1 (active) | 0 (inactive) | 0 (inactive) |
| CC[C@]12CCCN3CCc4c(n(c5ccccc45)C(=O)C1)[C@@H]32 [Eburnamonine (-)] | 9 µM | 9 µM | 9 µM | 9 µM | 9 µM | 1 (active) | 1 (active) | 1 (active) | 1 (active) | 1 (active) | 1 (active) | 0 (inactive) | 0 (inactive) | 1 (active) | 1 (active) | 1 (active) | 1 (active) | 0 (inactive) | 1 (active) | 1 (active) |

Source: the supplement of paper PMC7411054
